Only some compounds are listed: those with a hit (about 3.5% of all), similar ones and a draw of the others.
Bead autofluor: compound fluorescence in toxin protease inhibitor counterscreen | compound autofluorescence counterscreen, microsphere flow cytometry; active compounds read high | fluorescence intensity (no concentration beside the values) | 360,000 compounds, 3.1% hits | AID 624483; in the data active = fluorescence intensity above about 16000; inconclusive = no clear call, values can overlap the other calls
Anthrax LF inh2: anthrax lethal factor protease inhibition; multiplex microsphere protease cleavage assay, LF; inhibition, % at 10 µM; 360,000 compounds, 0.12% hits
BoNT-F LC inh: BoNT F light chain protease inhibition. 360,000 compounds, 0.22% hits. Multiplex microsphere protease cleavage assay, flow cytometry. inhibition, % at 10 µM; in the data active = inhibition above about 35%, passing the limit was not always enough; inconclusive = no clear call, values can overlap the other calls
BoNT A protease: BoNT A light chain protease inhibition | multiplex microsphere protease substrate cleavage, flow cytometry | inhibition, % at 10 µM | 360,000 compounds, 0.17% hits | AID 588499
Hits are given with their value; – = inactive; ? = inconclusive. Rule as the data show it, unless noted: active = inhibition above about 30%; inconclusive = no clear call, values can overlap the other calls; inactive = below that.

SMILES	Bead autofluor	Anthrax LF inh2	BoNT-F LC inh	BoNT A protease
C/C(CC(=O)Nc1cccc2c1CCCC2)=N\NC(=O)c1cccc2ccccc12	–	–	–	–
CC1Cc2ccccc2N1C(=O)CSc1nnc(-c2ccccc2)c(-c2ccccc2)n1 (stereo not given)	16388	?	?	?
O=C(c1ccco1)N1CCN(c2nc(C(F)(F)F)nc3c2nnn3Cc2ccccc2)CC1	24937	–	–	–
COc1ccc(-c2cc(C(F)(F)F)c(C#N)c(SCC(=O)Nc3nc(C)co3)n2)cc1	–	–	–	–
Cc1cc2cc(C(c3nnnn3C(C)(C)C)N(Cc3ccco3)CC3CCCO3)c(=O)[nH]c2cc1C (stereo not given)	–	–	–	–
Cc1csc(SC(C)C(=O)Nc2ccccc2C)n1 (stereo not given)	–	–	–	–
CCN(CC)c1ccc(/C=C/c2ccc3ccc(OC)cc3[n+]2CC)cc1	–	–	–	60
CCn1ncc(C2=NOC(C(=O)NCc3ccccc3)C2)c1C (stereo not given)	26555	–	–	?
Cc1ccc(NC(=O)CCC(=O)OCC(=O)c2ccc(Oc3ccc([N+](=O)[O-])cc3)cc2)cc1	–	–	–	–
COC(=O)/C=c1\sc2n(c1=O)C(C)=CC(C)(C)N=2	19740	–	–	–
CC(C)CC(=O)C1=C(O)C(=O)N(Cc2ccccc2)C1c1ccccc1 (stereo not given)	–	–	–	–
O=C(COC(=O)c1cc(S(=O)(=O)N2CCCCC2)ccc1N1CCOCC1)c1ccccc1	–	–	–	–
Cc1ccc(C(=O)CSc2nnc(-c3cccnc3)n2N)cc1	–	–	–	–
CC(C)Nc1oc(Cc2cccc3ccccc23)nc1C#N	24202	–	–	?
Cc1c(Cl)cccc1NC(=S)NCc1ccccc1	–	–	–	–
CC(C)NC(=O)C(=O)Nc1cc2c3c(c1)C(C)C(=O)N3CCC2 (stereo not given)	–	–	–	–
CCOC(=O)N1CCN(Cc2nc(-c3ccccc3)no2)CC1	–	–	–	–
O=C(NCc1cccs1)c1cc(-c2cccs2)on1	22229	–	–	–
CCn1c(=O)c(C(=O)CN(C)CC(=O)Nc2ccccc2Br)c(N)n(Cc2ccccc2)c1=O	–	–	–	–
O=C(NCc1ccco1)c1nn(-c2ccccc2)c(=O)c2ccccc12	21403	–	–	–
COCCNC(=O)c1ccccc1-c1ccccc1C(=O)O	–	–	–	–
O=C(Nc1ccccc1)c1cc(-n2cnnc2)ccc1Cl	–	–	–	–
O=C(Cn1nnc(-c2ccc(N3CCOCC3)cc2)n1)OC1CCCCC1	21996	–	–	–
Cc1ccc(-n2ncc3c(SCC(N)=O)ncnc32)cc1C	–	–	?	–
CCCCn1c(-c2ccoc2C)n[nH]c1=S	23012	–	–	–
SMILES	Bead autofluor	Anthrax LF inh2	BoNT-F LC inh	BoNT A protease
CCc1ccc(NC(=O)c2cc(-c3ccco3)on2)cc1	24283	–	–	–
COc1ccccc1Oc1coc2cc(OCC(N)=O)ccc2c1=O	–	–	40.9	–
COc1ccc(CC(=O)N2CCN(c3cccc(C)c3C)CC2)cc1	–	–	–	–
COc1ccc(C2C(C#N)=C(N)Oc3cc(O)ccc32)cc1 (stereo not given)	–	–	?	–
CC(C)C[C@H](NC(=O)CC[C@H]1O[C@@H](n2ccc(=O)[nH]c2=O)[C@H](O)[C@@H]1O)C(=O)O	–	–	–	–
Cc1ccccc1NC(=O)CSc1nnc(Cc2ccccc2)c(=O)n1N	–	–	–	–
O=C(CSc1n[nH]c(-c2cccs2)n1)NCc1ccc2c(c1)OCO2	22840	–	–	–
CCOc1ccc(C(=O)CCC(=O)N(CC)CC(=O)NCc2ccc(Cl)cc2)cc1	–	–	–	–
CCOC(=O)Oc1ccc2c(=O)c(Oc3cc(C)cc(C)c3)coc2c1	22166	–	–	?
O=C(Nc1ccc(S(=O)(=O)N2CCCCCC2)cc1)c1ccc(Br)o1	21567	–	–	–
O=C(NC1CCCCCC1)c1ccc(S(=O)(=O)NCc2ccco2)cc1	23471	–	–	–
CCOC(=O)c1cc(CC)sc1NC(=O)c1ccc(N2CCOCC2)c([N+](=O)[O-])c1	19127	–	–	–
CCCC(=O)OCC(=O)Nc1ccc2[nH]c(=O)[nH]c2c1	–	–	–	–
COc1ccc(C2=NS(=O)(=O)N(C)C(C(=O)N3CCCCC3C)=C2)cc1 (stereo not given)	–	–	–	–
COC(=O)c1ccccc1NC(=O)c1ccco1	–	–	–	–

Screening data from PubChem.
